Assay outcomes: PubChem, NMMLSC
In the library only some 3.5% were active in any assay of this set; here they are far more common.
Anthrax LF inh2 = inhibitors of Bacillus anthracis lethal factor protease; P15917; multiplex microsphere protease cleavage assay, LF; inhibition, % at 10 µM; actives 0.12% (n = 360,000); also: plate controls were buffer without enzyme for full effect and enzyme alone for no effect
Target sequence (P15917 whole entry, looked up): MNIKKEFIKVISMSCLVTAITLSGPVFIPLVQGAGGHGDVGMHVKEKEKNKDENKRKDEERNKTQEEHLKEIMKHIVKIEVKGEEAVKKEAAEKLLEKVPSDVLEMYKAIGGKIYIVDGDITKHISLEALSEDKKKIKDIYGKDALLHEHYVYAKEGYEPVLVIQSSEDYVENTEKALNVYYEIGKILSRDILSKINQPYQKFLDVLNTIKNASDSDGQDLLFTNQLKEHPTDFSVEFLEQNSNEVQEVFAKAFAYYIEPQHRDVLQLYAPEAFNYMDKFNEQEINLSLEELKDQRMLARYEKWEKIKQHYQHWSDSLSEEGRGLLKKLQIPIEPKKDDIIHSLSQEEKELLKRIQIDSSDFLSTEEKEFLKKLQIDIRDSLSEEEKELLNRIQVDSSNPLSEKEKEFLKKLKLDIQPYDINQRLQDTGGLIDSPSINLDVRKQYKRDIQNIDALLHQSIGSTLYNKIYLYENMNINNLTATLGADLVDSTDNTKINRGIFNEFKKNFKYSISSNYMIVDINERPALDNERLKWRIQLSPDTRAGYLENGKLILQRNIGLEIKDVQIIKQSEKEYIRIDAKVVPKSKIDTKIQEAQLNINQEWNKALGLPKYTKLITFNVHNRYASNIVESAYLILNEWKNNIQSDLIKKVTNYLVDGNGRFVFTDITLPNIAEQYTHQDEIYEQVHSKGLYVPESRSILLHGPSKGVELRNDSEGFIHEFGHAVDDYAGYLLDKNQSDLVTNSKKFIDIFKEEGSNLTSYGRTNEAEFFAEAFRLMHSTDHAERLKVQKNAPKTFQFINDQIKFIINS
BoNT A protease = BoNT A light chain protease inhibition | multiplex microsphere protease substrate cleavage, flow cytometry | inhibition, % at 10 µM | actives 0.17% (n = 360,000); also: plate controls were buffer without enzyme for full effect and enzyme alone for no effect
Bead autofluor = counter-screen for toxin protease inhibitors: compound fluorescence. compound autofluorescence counterscreen, microsphere flow cytometry; hits give high values. fluorescence intensity (test concentration not listed). actives 3.1% (n = 360,000). AID 624483; in the data active = fluorescence intensity above about 16000; inconclusive = no clear call, values can overlap the other calls
BoNT F protease = blocks Botulinum neurotoxin F light chain protease. Multiplex microsphere protease cleavage assay, flow cytometry. actives 0.22% (n = 360,000). inhibition, % at 10 µM; in the data active = inhibition above about 35%, passing the limit was not always enough; inconclusive = no clear call, values can overlap the other calls; also: plate controls were buffer without enzyme for full effect and enzyme alone for no effect
An asterisk follows results filed as active; ? = inconclusive. Rule as the data show it, unless noted: active = inhibition above about 30%; inconclusive = no clear call, values can overlap the other calls; inactive = below that.

SMILES	Anthrax LF inh2	BoNT A protease	Bead autofluor	BoNT F protease
O=C(NCCSc1ccc(Cl)cc1)c1ccco1	-2	2	21843*	2
CCC(=O)N(CC)c1nc(-c2ccc(OC)cc2)cs1	-3	-1	23376*	-1
Cc1ccc(NC(=O)CCS(=O)(=O)c2cc3[nH]c(=O)c(=O)[nH]c3cc2C)cc1	2	2	6009	1
CN(C)CCCNC(=O)c1ccccn1	1	-1	16671*	-4
O=C1CCCCC(=O)N(c2ccccc2)c2ccccc21	1	1	16379*	1
CCOC(=O)c1c(-n2c(C)cc(C=C3C(=O)NC(=S)NC3=O)c2C)sc2c1CCCC2	38*	36*	9156	29
Cc1nc2ncnn2c(C)c1CCC(=O)N1CCCCC1	5	3	4106	21
Cc1cc(Br)ccc1OCC(=O)NNC(=O)C(=O)Nc1ccccc1	-4	0	3196	-6
Cc1nc(N2CCN(Cc3ccccc3)CC2)nc2c1C(=O)CC(c1ccco1)C2 (stereo not drawn)	-5	-3	17519*	-10
Nc1nc2ncc(-c3ccsc3)c(N)n2n1	-1	0	2109	-1
CC(C)CC(=O)N1CCC(O)(CS(=O)(=O)Cc2ccc(Cl)cc2)CC1	1	0	4422	-5
COc1cc(OC)nc(NC(C)=O)n1	-1	-4	23958*	-4
CC(=O)N1CCN(C(=O)c2ccc(C(=O)c3ccccc3)cc2)CC1	-2	0	3039	-8
COc1ccccc1NC(=O)CSc1nc2ccccc2c(=O)n1CCNC(C)=O	5	2	7865	12
Cc1[nH]n(-c2ccccc2)c(=O)c1CCO	10	-1	4688	1
Cc1ccc(NC(=O)CSc2nnc(-c3cccnc3)n2-c2ccc(C)cc2)cc1	1	1	2880	3
C=CCOc1ccc(C=Nc2ccc(C)c(Cl)c2)c(O)c1	0	0	2466	-5
Cc1ccc(S(=O)(=O)CNC(=S)c2cccc(C)c2)cc1	-2	-1	10274	-7
COc1ccc(/C(N)=N/OC(=O)c2cc(-c3ccccc3)nc3ccccc23)cc1	-4	2	19686*	-1
O=C(NCC1CCCO1)c1ccc(CS(=O)(=O)c2ccc(Cl)cc2)o1 (stereo not drawn)	-9	1	22230*	-1
CSCCC(NC(=O)c1cccc(C)c1)C(=O)OCN1C(=O)c2ccccc2C1=O (stereo not drawn)	4	0	?	?
O=C(NCC1CCCCC1)c1cc(Br)ccc1Cl	-2	0	4416	1
Cc1ccc(N(Cc2ccccc2F)S(C)(=O)=O)c(C)c1	-3	-1	4999	-3
N/C(=N\OS(=O)(=O)c1ccc(Br)cc1)c1ccncc1	3	3	21736*	6
Cn1ncc(Br)c1C(=O)Nc1c(F)c(F)cc(F)c1F	-1	?	21682*	-1
SMILES	Anthrax LF inh2	BoNT A protease	Bead autofluor	BoNT F protease
CCCC(=O)C1=C(O)C(C(=O)OC)C(C)(C)CC1=Nc1ccc(C)cc1 (stereo not drawn)	-3	0	3386	-10
Cc1nnc(SCC(=O)NC2CCCCCC2)n1C	-2	1	5614	4
Cc1nnc(N2CCCC(C(=O)Nc3cc(F)ccc3F)C2)c2nn(-c3ccccc3)c(C)c12 (stereo not drawn)	1	-1	7361	4
O=C(O)c1oc2ccccc2c1CSc1ccc(Cl)cc1	-10	2	3115	10
CC(C)COc1ccc(-c2nnc(-c3ccncc3)o2)cc1	-2	-4	17655*	-11
CCOC(=O)C1=C(C)C(c2ccccc2O)NC(=O)N1 (stereo not drawn)	0	2	19487*	2
O=C(Nc1nonc1-c1ccc(Cl)cc1)c1ccccc1	-12	0	4327	1
CC(C)Oc1ccc(C(=O)NC2(C(F)(F)F)N=C3SCCN3C2=O)cc1 (stereo not drawn)	0	?	20653*	-3
COc1ccc(C(=O)C2CCCN(S(=O)(=O)C(C)C)C2)c(C)c1 (stereo not drawn)	-2	0	4504	1
CCOC(=O)CSc1nc2sc3c(c2c(=O)n1-c1ccccc1)CCN(C(C)C)C3	6	56*	5608	4
C=CCNC(=S)N1N=C(c2ccco2)CC1c1ccco1 (stereo not drawn)	-11	-2	4193	?
CCn1cc(Cl)c(C(=O)N2N=C3/C(=C/c4cccs4)CCCC3C2c2cccs2)n1 (stereo not drawn)	0	0	23292*	-4
Cc1cc(C)cc(C(=O)N2CC(C)OC(C)C2)c1 (stereo not drawn)	0	?	22829*	-1
Clc1ccc(OCc2nc(-c3ccccn3)n[nH]2)cc1	-2	0	19968*	-1
Cc1cccc(-n2c(C)cc(C=C3C(=O)c4ccccc4C3=O)c2C)c1	8	7	6839	-7
CCCNC(=O)Cc1ncn[nH]1	2	-2	20413*	-1
COc1ccc(CCNCc2ccccn2)cc1OC	-4	-2	16567*	-3
CC(=O)c1cnc(Nc2cccc(Cl)c2Cl)s1	1	0	4964	-5
COc1cc(CN2CCN(c3cccc(Cl)c3)CC2)cc(OC)c1OC	-2	-6	25470*	-7
CCOC(=O)c1cc(CC)sc1NC(=O)C1CC1	-2	-1	9851	-8
COc1ccc(CC(=O)N2CCN(S(=O)(=O)c3cc(Cl)ccc3Cl)CC2)cc1	-9	0	3946	-7
O=CN1CCC(=O)N(Cc2ccccc2)c2ccccc21	-2	?	24835*	-6
COc1ccc(C2=Nn3c(nnc3-c3ccccn3)SC2)cc1	-2	?	24133*	-2
COc1cc2nc(SCc3ccc(F)cc3)n(Cc3cccs3)c(=N)c2cc1OC	-1	?	20501*	-3
CN(C)c1ccc(N=Cc2ccco2)cc1	-10	8	20149*	-23
SMILES	Anthrax LF inh2	BoNT A protease	Bead autofluor	BoNT F protease
CCN1CCN(CC(=O)N2c3ccccc3CC2C)CC1 (stereo not drawn)	0	-3	24267*	-4
O=C(COc1ccc(Cl)cc1)NCc1n[nH]c(=O)c2ccccc12	-1	0	6277	-6
COc1cc(-n2cnnn2)ccc1S(=O)(=O)N1CCOCC1	1	?	22844*	-2
COc1ccc(-c2nc(-c3cccc(C)c3)no2)cc1OC	-6	0	7951	-1
O=c1ccc2c(-c3ccccc3)c3ccc(O)cc3oc-2c1	56*	8	6626	88*
COc1ccc(CN2C(=O)NC3(CCCCC3)C2=O)cc1F	-1	?	22242*	1
C(=C\c1ccccc1)/C=N/n1cnnc1	-1	-1	24268*	-3
COc1ccc(-c2nnc(SCC(=O)/C(C#N)=C(\C)N)o2)cc1	0	?	24309*	-2
